molecular target: pT7_6His-AlfaTag-ZIF268 (human, UniProt P18146 335-423); assay: PADIT-seq; details: dsDNA, one strand shown

Sequence	binding signal [log2FC]
CTCGAGGATATCAAGATCTGGCCTCGGCCGCCCAGACGGAACCTCTAGCTAGCCGACTCACTATAGGGATAATCGCCCTGAGCAAAGACC	0.0722 ± 0.0958
CTCGAGGATATCAAGATCTGGCCTCGGCCGCACACGCGGAACCTCTAGCTAGCCGACTCACTATAGGGATAATCGCCCTGAGCAAAGACC	0.422 ± 0.0927
CTCGAGGATATCAAGATCTGGCCTCGGCGCGTGGATTGGAACCTCTAGCTAGCCGACTCACTATAGGGATAATCGCCCTGAGCAAAGACC	0.000823 ± 0.102
CTCGAGGATATCAAGATCTGGCCTCGGCCGCCCAGATGGAACCTCTAGCTAGCCGACTCACTATAGGGATAATCGCCCTGAGCAAAGACC	0.0137 ± 0.113
CTCGAGGATATCAAGATCTGGCCTCGGCGTTTGGGCGGGAACCTCTAGCTAGCCGACTCACTATAGGGATAATCGCCCTGAGCAAAGACC	0.123 ± 0.0893
CTCGAGGATATCAAGATCTGGCCTCGGCGCGTGGTGCGGAACCTCTAGCTAGCCGACTCACTATAGGGATAATCGCCCTGAGCAAAGACC	0.41 ± 0.0906
CTCGAGGATATCAAGATCTGGCCTCGGCGATTGGGCGGGAACCTCTAGCTAGCCGACTCACTATAGGGATAATCGCCCTGAGCAAAGACC	0.0131 ± 0.0888
CTCGAGGATATCAAGATCTGGCCTCGGCCGCCCACGGGGAACCTCTAGCTAGCCGACTCACTATAGGGATAATCGCCCTGAGCAAAGACC	1.11 ± 0.0917
CTCGAGGATATCAAGATCTGGCCTCGGCGGATGGGCGGGAACCTCTAGCTAGCCGACTCACTATAGGGATAATCGCCCTGAGCAAAGACC	0.0532 ± 0.0937
CTCGAGGATATCAAGATCTGGCCTCGGCGCGTGGTTGGGAACCTCTAGCTAGCCGACTCACTATAGGGATAATCGCCCTGAGCAAAGACC	0.34 ± 0.0919
